We go through 20 compounds from PubChem BioAssay (EPA / NIEHS).

The AC50 is the midpoint of the concentration-response curve, whichever way the signal moves.

The nature of assay [1]: TOX21_p53_BLA_p2_viability: Viability Assessment in the Tox21 HCT-116 p53 Agonism Beta-lactamase Assay, Phase 2 (AID 2283591).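 Further: compound exposure lasted 16 h at 37 °C; actives lower the ATP signal meaning cytotoxicity.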 The essentials:
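HCT-116 p53-bla cells (4000/well) rested 5 h at 37C, then received compounds in DMSO (217-fold dilution) for 16 h at 37C, 5% CO2. After the CCF4 read, CellTiter-Glo was added; ATP luminescence was read after 30 min at room temperature.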

For assay [2], the target named is Cellular tumor antigen p53 (Homo sapiens) (UniProt P04637). Kind of assay: TOX21_p53_BLA_p2_ratio: Tox21 HCT-116 p53 Agonism Beta-lactamase Assay, Ratio, Phase 2 (AID 2283592). In short, it runs like this: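 HCT116 p53-bla; 4000 cells/well; 5 h pre-incubation; cpd in DMSO, 217-fold dilution; 16 h 37C/5% CO2; CCF4-AM 2 h RT; Ex 405, Em 460/530 ratio; DMSO = baseline; positive fitting direction.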

Assay [3] is described as follows: TOX21_p53_BLA_p4_viability: Viability Assessment in the Tox21 HCT-116 p53 Agonism Beta-lactamase Assay, Phase 4 (AID 2283597).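 Further: hits lower the luminescence signal meaning cytotoxicity.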 In short, it runs like this: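 Cells plated, 5 h pre-incubation; DMSO compounds pinned (217-fold dilution); 16 h, 37C/5% CO2; CCF4-AM 2 h RT; CellTiter-Glo 30 min RT; luminescence read.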
Assay [4] deals with Cellular tumor antigen p53 (Homo sapiens) (UniProt P04637). The assay is described as follows: TOX21_p53_BLA_p5_ratio: Tox21 HCT-116 p53 Agonism Beta-lactamase Assay, Ratio, Phase 5 (AID 2283599). The essentials: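 HCT-116 cells carrying a p53-inducible beta-lactamase reporter were seeded at 4000 cells/well and dosed after 5 h with compound in DMSO (217-fold dilution). After 16 h at 37C, CCF4-AM substrate was added for 2 h, and the 460/530 nm emission ratio was scored as gain-of-signal versus DMSO.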

Assay [5] can be described thus: TOX21_p53_BLA_p5_viability: Viability Assessment in the Tox21 HCT-116 p53 Agonism Beta-lactamase Assay, Phase 5 (AID 2283600). The essentials: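 4000 cells/well; 5 h pre-incubation; DMSO compounds pin-transferred, 217-fold dilution; 16 h, 37C/5% CO2; CCF4-AM 2 h RT; CellTiter-Glo 30 min RT; luminescence.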
Assay [6] deals with Cellular tumor antigen p53 (Homo sapiens) (UniProt P04637). Kind of assay: TOX21_p53_BLA_p4_ratio: Tox21 HCT-116 p53 Agonism Beta-lactamase Assay, Ratio, Phase 4 (AID 2283601). The essentials:
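HCT116 cells carrying an inducible beta-lactamase reporter were plated at 4000 cells/well, rested 5 h, then exposed to compounds in DMSO (217-fold dilution) for 16 h at 37C. CCF4-AM substrate was loaded 2 h at room temperature; 460/530 nm emission ratio scored gain-of-signal versus DMSO.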

The target of assay [7] is PGR (gene 5241) (UniProt P06401). Kind of assay: TOX21_PR_BLA_Followup_Antagonist_ratio: Tox21 HEK293 Progesterone Receptor (PR) Antagonism Beta-lactamase Follow-Up Assay, Ratio (AID 2283934). In short, it runs like this:
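PR-UAS-bla HEK293T cells, 3,000/well in 2% charcoal-stripped FBS, given compound plus 1nM R5020 agonist for 16 hr at 37C. Beta-lactamase FRET substrate 2 hours, ratio cleaved/uncleaved fluorescence; viability by CellTiter-Glo in same wells.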

Assay [8] can be described thus: TOX21_PR_BLA_Followup_Agonist_viability: Viability Assessment in the Tox21 HEK293 Progesterone Receptor (PR) Agonism Beta-lactamase Follow-Up Assay (AID 2283935).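 Further: signal loss means lower viability so actives are cytotoxic.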 In short, it runs like this: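 PR-UAS-bla HEK293T cells in 2% charcoal-stripped FBS medium, plated 6 hr before compound addition, exposed 16 hr at 37C. Viability read by CellTiter-Glo ATP luminescence after 30 min at room temperature, in the same wells as the beta-lactamase readout.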

Assay [9] is described as follows: TOX21_PR_BLA_Followup_Antagonist_viability: Viability Assessment in the Tox21 HEK293 Progesterone Receptor (PR) Antagonism Beta-lactamase Follow-Up Assay (AID 2283936).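 Further: hits lower the luminescence signal meaning cytotoxicity.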 In short, it runs like this: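 PR-UAS-bla HEK293T cells (3,000/well, 2% charcoal-stripped FBS) given compound plus R5020 agonist, 16 h at 37C. CellTiter-Glo added after bla read, 30 min at room temperature; luminescence loss indicates cytotoxicity.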

Assay [10] has as its target PGR (gene 5241) (UniProt P06401). Kind of assay: TOX21_PR_LUC_Followup_Agonist: Tox21 HEK293 Progesterone Receptor (PR) Agonism Luciferase Follow-Up Assay (AID 2283937; active means hit-call score of the fitted dose curve at least 0.9, where 1 is the maximum; inactive means score below 0.9). The essentials: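 HEK293-PR-A-luc cells, conditioned 5 days in 10% charcoal-stripped FBS medium, seeded 3,000/well for 5 h, then compound-treated 16 h at 37C. ONE-Glo luminescence read after 30 min at room temperature; gain of signal versus DMSO.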

Assay [11] in a line: TOX21_PR_LUC_Followup_Agonist_viability: Viability Assessment in the Tox21 HEK293 Progesterone Receptor (PR) Agonism Luciferase Follow-Up Assay (AID 2283941).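 Further: loss of signal means cytotoxicity so actives lower viability.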 In short, it runs like this:
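HEK293-PR-A-luc cells, kept in 10% charcoal-stripped FBS medium, were treated with compounds for 16 h at 37C. Viability read as cellular ATP by luciferase-coupled luminescence; loss of signal indicates cytotoxicity.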

The target of assay [12] is PGR (gene 5241) (UniProt P06401). Kind of assay: TOX21_PR_LUC_Followup_Antagonist: Tox21 HEK293 Progesterone Receptor (PR) Antagonism Luciferase Follow-Up Assay (AID 2283938).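 Further: curve fitted upward as signal gain over DMSO baseline despite antagonist label.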 The essentials:
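Cells are grown 5 days in charcoal-stripped-FBS assay medium, plated, left 5 h, then dosed with compound and incubated 16 h. ONE-Glo reagent is added and luminescence read after 30 min.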

Assay [13] concerns the target Thyroid hormone receptor alpha (Rattus norvegicus) + Thyroid hormone receptor beta (Rattus norvegicus) (UniProt P18113+P63059). The assay is described as follows: TOX21_TR_LUC_GH3_Antagonist_Followup: Tox21 GH3 Thyroid Hormone Receptor Antagonism Luciferase Follow-Up Assay (AID 2283942). In short, it runs like this:
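Rat pituitary GH3 cells with a TRα/TRβ-driven luciferase reporter, 5 h attachment, then 15 concentrations (92 uM to 5nM final) plus 1.0 nM T3 agonist, 24 h at 37C/5% CO2. ONE-Glo luminescence; signal change fitted against DMSO baseline.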

Assay [14] is described as follows: TOX21_TR_RXR_BLA_Antagonist_Followup_viability: Viability Assessment in the Tox21 Thyroid Hormone Receptor beta Retinoid X Receptor alpha (RXRa) Antagonism Beta-lactamase (BLA) Follow-Up Assay (AID 2283979). In short, it runs like this: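 RXRa-UAS-bla HEK293T cells seeded 2,500/well in phenol red-free DMEM with 2% charcoal-stripped FBS, attached 5 h, then exposed to compounds at 11 concentrations in triplicate for 16 h at 37C/5% CO2. Viability read by CellTiter-Glo ATP luminescence; bidirectional fit versus DMSO.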

Assay [15] in a line: CCTE_Harrill_HTTr_Viability_MCF7: CCTE's 6-hour Cell Viability Assessment for the High-Throughput Transcriptomics (HTTr) Platform, in MCF-7 cells cultured in DMEM + 10% fetal bovine serum, Harrill Lab (AID 2284010; active means hit-call score of the fitted dose curve at least 0.9, where 1 is the maximum; inactive means score below 0.9). The essentials: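 MCF-7 cells in DMEM + 10% FBS, 384-well, exposed 6 h to an eight-point dilution series. Membrane integrity scored by high-content imaging of propidium iodide exclusion; bidirectional fit versus DMSO.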

A short description of assay [16]: CCTE_Harrill_HTTr_Apoptosis_MCF7: CCTE's 6-hour Apoptosis Assessment for the High-Throughput Transcriptomics (HTTr) Platform, in MCF-7 cells cultured in DMEM + 10% fetal bovine serum, Harrill Lab (AID 2284011; active means hit-call score of the fitted dose curve at least 0.9, where 1 is the maximum; inactive means score below 0.9). In short, it runs like this: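 MCF-7 (DMEM + 10% FBS), 384-well; 8-pt dilution series, 6 h chemical exposure; caspase-3/7 activation via CellEvent Caspase 3/7 Green, HCI; bidirectional fit vs DMSO.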

A short description of assay [17]: TOX21_p53_BLA_p3_viability: Viability Assessment in the Tox21 HCT-116 p53 Agonism Beta-lactamase Assay, Phase 3 (AID 2283593).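 Further: cells exposed to compound for 16 h before reading.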 The essentials:
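HCT-116 cells (4000/well) rested 5 h at 37C, then got DMSO compounds by pin tool (217-fold dilution) for 16 h at 37C, 5% CO2. After the bla read, CellTiter-Glo was added and luminescence read at 30 min, room temperature.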

Assay [18] deals with Cellular tumor antigen p53 (Homo sapiens) (UniProt P04637). Kind of assay: TOX21_p53_BLA_p3_ratio: Tox21 HCT-116 p53 Agonism Beta-lactamase Assay, Ratio, Phase 3 (AID 2283596). In short, it runs like this:
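HCT116 p53-bla cells (4000/well) given compound in DMSO (217-fold dilution) after 5 h, incubated 16 h at 37C. CCF4-AM substrate 2 h at room temperature; 460/530 nm emission ratio, gain fitted against DMSO.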

Records with an inconclusive call do not appear. Calls of active or inactive are those of the source. How the source made its calls, unless noted: active means hit-call score of the fitted dose curve at least 0.9, where 1 is the maximum; inconclusive means response in the unintended direction; inactive means score below 0.9.

Chain of PGR (gene 5241) (P06401 whole entry, looked up): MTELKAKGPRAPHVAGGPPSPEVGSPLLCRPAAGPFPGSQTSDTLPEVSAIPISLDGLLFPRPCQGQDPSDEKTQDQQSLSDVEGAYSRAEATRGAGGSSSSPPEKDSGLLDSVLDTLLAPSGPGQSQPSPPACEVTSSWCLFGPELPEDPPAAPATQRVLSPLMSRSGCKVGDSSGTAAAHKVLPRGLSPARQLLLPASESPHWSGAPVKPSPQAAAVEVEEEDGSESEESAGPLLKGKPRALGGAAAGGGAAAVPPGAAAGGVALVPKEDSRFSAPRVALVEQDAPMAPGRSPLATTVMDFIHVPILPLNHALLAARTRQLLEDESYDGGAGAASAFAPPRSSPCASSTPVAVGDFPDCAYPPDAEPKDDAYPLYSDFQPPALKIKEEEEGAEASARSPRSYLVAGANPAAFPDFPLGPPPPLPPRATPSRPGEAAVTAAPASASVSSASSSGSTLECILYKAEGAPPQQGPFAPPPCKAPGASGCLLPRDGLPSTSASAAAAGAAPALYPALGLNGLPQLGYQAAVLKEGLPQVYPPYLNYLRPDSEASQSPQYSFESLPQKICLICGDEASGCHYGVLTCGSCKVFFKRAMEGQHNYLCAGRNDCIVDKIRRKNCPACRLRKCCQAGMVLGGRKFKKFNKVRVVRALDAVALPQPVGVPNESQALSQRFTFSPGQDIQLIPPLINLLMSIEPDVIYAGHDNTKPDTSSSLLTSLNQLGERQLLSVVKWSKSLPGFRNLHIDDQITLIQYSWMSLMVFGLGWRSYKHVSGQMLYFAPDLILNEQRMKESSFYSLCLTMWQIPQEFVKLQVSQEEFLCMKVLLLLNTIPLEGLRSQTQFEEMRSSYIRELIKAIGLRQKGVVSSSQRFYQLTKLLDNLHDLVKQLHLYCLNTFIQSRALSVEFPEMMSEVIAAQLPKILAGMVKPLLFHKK
Chain of Cellular tumor antigen p53 (Homo sapiens) (P04637 whole entry, looked up): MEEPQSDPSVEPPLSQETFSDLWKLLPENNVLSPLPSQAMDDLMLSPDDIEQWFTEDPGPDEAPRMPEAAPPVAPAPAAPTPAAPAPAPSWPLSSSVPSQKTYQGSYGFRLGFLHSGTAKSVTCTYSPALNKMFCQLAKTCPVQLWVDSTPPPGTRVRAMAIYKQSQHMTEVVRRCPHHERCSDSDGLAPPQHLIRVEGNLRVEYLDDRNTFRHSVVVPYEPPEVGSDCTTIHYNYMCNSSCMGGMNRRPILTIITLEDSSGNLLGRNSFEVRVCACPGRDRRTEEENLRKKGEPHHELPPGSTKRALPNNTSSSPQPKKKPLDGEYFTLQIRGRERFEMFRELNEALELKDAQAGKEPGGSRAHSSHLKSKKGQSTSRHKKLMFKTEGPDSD

As to `Nc1cc(Cl)c([N+](=O)[O-])cc1O`, the result in assay [1], in assay [2], in assay [3], in [4], in assay [5] and in assay [6] was inactive.
As to `CCC(=O)Nc1cccc(N)c1`, the compound was called inactive in [1], in assay [2], in [3] and in [5].
As for `CCc1cn([C@H]2C[C@H](O)[C@@H](CO)O2)c(=O)[nH]c1=O`, the result in assay [1], in assay [2], in assay [3], in assay [4], in assay [5] and in assay [6] was inactive.
For `CCOC(=O)[C@H](CCc1ccccc1)N[C@H]1CCCN2CCC[C@@H](C(=O)O)N2C1=O`, the compound was called inactive in assay [1], in assay [2], in [3], in assay [4] and in assay [6].
As to `Nc1ccccn1`, the compound was classed as inactive in [1], in [2], in assay [3], in [4], in assay [5] and in [6].
Consider `O=C1N(c2ccccc2)c2ccccc2C1(Cc1ccncc1)Cc1ccncc1`, for which the result in assay [1], in assay [2], in assay [3], in [4] and in assay [6] was inactive.
Turning to `CC(=O)OCC(=O)[C@@]1(O)CC[C@H]2[C@@H]3CCC4=CC(=O)C=C[C@]4(C)[C@@]3(F)[C@@H](O)C[C@@]21C`, the result (in the assay with PGR (gene 5241) [7]; in assay [8]; in [9]; in assay [11]) was inactive. Also, in the assay with PGR (gene 5241) [10], the AC50 is 0.123 µM (active).
As for `CCn1c2ccccc2c2cc([N+](=O)[O-])ccc21`, the AC50 with PGR (gene 5241) [7] was 6.29 µM (active); with PGR (gene 5241) [12], 8.06 µM (active). Moreover, the compound was classed as inactive (in assay [8]; in [9]; in the assay with PGR (gene 5241) [10]; in [11]).
Consider `COc1ccc(/C=C/C(=O)Nc2ccccc2C(=O)O)cc1OC`, for which, in [13], the AC50 was 2.7 µM (active). In [14], the compound was classed as inactive.
Take `CCOC(=N)CC(=O)OCC`: the outcome in assay [15] and in assay [16] was inactive.
As for `NC(Cc1ccc(Cl)cc1)C(=O)O` (stereo not given), the call in [1], in assay [17] and in assay [18] was inactive.
For the compound `CCCC(=O)OC[C@@H](OC(=O)CCC)[C@@H](OC(=O)CCC)[C@H](Cn1c2nc(=O)[nH]c(=O)c-2nc2cc(C)c(C)cc21)OC(=O)CCC`, the outcome in [1], in assay [17], in assay [18] and in [3] was inactive.
As for `CCCCCCCN`, the call in assay [1], in assay [2] and in [6] was inactive.
As to `CN1CCN(C(=O)C2CCCCC2)CC1`, the result in assay [1], in [2] and in assay [5] was inactive.
As to `CC(=O)OC[C@H]1O[C@@H](O[C@H]2[C@H](O)[C@@H](OC(=O)c3ccccc3C(=O)O)[C@H](O)O[C@@H]2COC(C)=O)[C@H](O)[C@@H](OC(=O)c2ccccc2C(=O)O)[C@@H]1O`, the compound was called inactive in assay [1], in assay [17], in [18] and in assay [3].
As for `CCc1ccc(C)cc1`, the outcome in [1], in [2] and in assay [5] was inactive.
Turning to `CC(C)CN(C[C@@H](O)[C@H](Cc1ccccc1)NC(=O)O[C@@H]1CCOC1)S(=O)(=O)c1ccc(N)cc1`, the compound was classed as inactive in assay [1], in [2] and in [5].
For `C[N+](C)(C)CCCCCCCCCC[N+](C)(C)C`, the result in assay [1], in [2], in [5] and in assay [6] was inactive.
`CC(N)CCCC(C)(C)O` (stereo not given): the result in [1], in [2] and in [5] was inactive.
For `CN(C)CCc1c[nH]c2ccc(Cn3cncn3)cc12`, the call in assay [1], in assay [2] and in assay [6] was inactive.
